Measurements as given in the supplement of paper PMC9477273.

Each molecule was assayed on DRIVER-selected RNA biosensor (aptazyme) pool (assay: maximum fold change of ribozyme cleavage across biosensor pool versus no-compound control; higher = stronger biosensor response (ligand inhibits cleavage)). Settings: 10 µM.
Procedure, shortened: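 A pool of 1,730 ribozyme biosensors, resynthesized on an array, was transcribed with T7 at 37°C for 15–30 min in 9 mM rNTPs, with one compound present at a final 10 µM (added from a 10x DMSO stock). Reverse transcription followed at 50°C, and the cleaved and uncleaved products were PCR-barcoded and counted by Illumina sequencing. The reported fold change of cleavage is the highest value across all biosensors, taken as the ratio of cleaved:uncleaved read fractions relative to a no-compound condition and corrected with reference sequences.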

**Q.** How did the maximum fold change turn out when `O=C(CCc1ccccc1)N1CCC(c2ccccc2)C1` (stereo unspecified) was run?
**A.** 1.79

**Q.** `Cc1ccccc1-c1nc(CS(=O)(=O)CC(=O)NC2CCCCC2C)c(C)o1` (stereo unspecified) was tested. Which maximum fold change did it give?
**A.** 2.07

**Q.** With `N#C/C(=Cc1c(Oc2ccc(cc2)C)nc2n(c1=O)cccc2)/C(=O)OC` as the molecule, how does the maximum fold change read?
**A.** 5.19

**Q.** `CC(C)CC(NC(=O)/C(=C/c1ccco1)NC(=O)c1ccc(Br)o1)C(=O)O` (stereo unspecified) was tested. Which maximum fold change did it give?
**A.** 1.98

**Q.** With `Cc1ccccc1-c1nc(CS(=O)(=O)CC(=O)N2CCN(Cc3ccccc3)CC2)c(C)o1` as the molecule, how does the maximum fold change read?
**A.** 3.66

**Q.** For `N=C1NC(=O)/C(=C/c2cc(Br)ccc2OCc2ccccc2)S1`, which maximum fold change is on record?
**A.** 4.89

**Q.** For `C=Cc1ccc(Cn2c(C)c(CNCCc3ccccc3)c(C(=O)O)c2C)cc1`, which maximum fold change is on record?
**A.** 2.07

**Q.** Which maximum fold change does the source give for `CCO/C=N/c1oc(C)c(C)c1C#N` here?
**A.** 3.22

**Q.** `CCOc1cc2c(cc1OCC)C1C(C(=O)N(CC)Cc3ccccc3)c3ccccc3C(=O)N1CC2` (stereo unspecified) was tested. Which maximum fold change did it give?
**A.** 3.54

**Q.** How did the maximum fold change turn out when `Cc1cc(C2C(=O)c3ccccc3C2=O)nc2ccccc12` was run?
**A.** 11.3

**Q.** For `Cc1ccn2c(=O)c(C(=O)Nc3cccnc3)cnc2c1`, which maximum fold change is on record?
**A.** 10.8

**Q.** How did the maximum fold change turn out when `COc1ccc(-c2cn3c(C)c(C(=O)NCCCOC(C)C)sc3n2)cc1` was run?
**A.** 2.79

**Q.** With `COc1cc(CNCc2c(C(=O)O)c(C)n(Cc3ccc(F)cc3)c2C)cc(OC)c1OC` as the molecule, how does the maximum fold change read?
**A.** 3.4

**Q.** `Cc1cc2c(c(=O)n1CCN(C)C)C(c1cccc(Br)c1)C(C#N)=C(N)O2` (stereo unspecified) was tested. Which maximum fold change did it give?
**A.** 2.39

**Q.** For `COc1ccc(C2=NN(CCC(=O)N3CCCCC3)C(=O)CC2)cc1`, which maximum fold change is on record?
**A.** 4.11

**Q.** How did the maximum fold change turn out when `CCOC(=O)c1cnc2c(C)c(Cl)ccc2c1NCc1ccco1` was run?
**A.** 6.11

**Q.** How did the maximum fold change turn out when `CCc1ccc2oc(C(=O)N(Cc3ccccc3F)C3CCS(=O)(=O)C3)c(C)c2c1` (stereo unspecified) was run?
**A.** 4.9

**Q.** How did the maximum fold change turn out when `O=C(CCNC(=O)Cn1cnc2sc3c(c2c1=O)CCCC3)NCC1CCCO1` (stereo unspecified) was run?
**A.** 3.04

**Q.** With `CCNC(=S)N1CCN=C1Nc1nc(C)cc(C)n1` as the molecule, how does the maximum fold change read?
**A.** 2.17

**Q.** `COc1ccc(/C=C2N=C(c3ccc(Cl)c(Cl)c3)OC2=O)cc1` was tested. Which maximum fold change did it give?
**A.** 2.84

**Q.** How did the maximum fold change turn out when `COc1ccc(-c2cn3c4ccccc4n(N)c3n2)cc1OC` was run?
**A.** 3.73

**Q.** For `O=C1N=c2sc(nn2C(=N)/C/1=Cc1cccn1Cc1ccccc1F)N1CCCC1`, which maximum fold change is on record?
**A.** 4.06

**Q.** Which maximum fold change does the source give for `CCOC(=O)N1CCC(NC(=O)c2ccc(CS(=O)c3cccc(C)c3)o2)CC1` (stereo unspecified) here?
**A.** 2.53

**Q.** Which maximum fold change does the source give for `COc1ccc(cc1C1=N/C(=CNc2ccccn2)/C(=O)O1)Cl` here?
**A.** 6.85

**Q.** How did the maximum fold change turn out when `COc1ccc(C(=O)Cn2c3ccccc3n3nc(-c4ccccc4)nc23)cc1OC` was run?
**A.** 4.22

**Q.** For `COc1ccccc1/C=C1N=C(c2ccc(Br)cc2)OC1=O`, which maximum fold change is on record?
**A.** 2.7

**Q.** Which maximum fold change does the source give for `O=C(c1ccccc1O)N1CCOCC1` here?
**A.** 1.99

**Q.** For `COc1ccc(C=C2C(=O)c3ccccc3C2=O)c(C)c1`, which maximum fold change is on record?
**A.** 2.53

**Q.** `CC12CCC(C(=O)O)(c3nc4ccc5ncccc5c4nc31)C2(C)C` (stereo unspecified) was tested. Which maximum fold change did it give?
**A.** 2.74

**Q.** `c1ccc2nc3c(nc2c1)c1ccccc1n3CN1CCCCC1` was tested. Which maximum fold change did it give?
**A.** 10.9

**Q.** For `Cc1c(C(=O)NCc2ccccc2Cl)oc2c1-c1[nH]ncc1CC2`, which maximum fold change is on record?
**A.** 2.79
